Among all 190,000 compounds or so, about 1,900 (1%) were called active. The sample holds actives, similar compounds and a random draw of the others, so the mix is not that of the screen.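 How the source made its calls: active means percentage of spot-positive cells more than 3 SD above its plate mean, without a fluorescence outlier flag or 80% toxicity; inconclusive means no clear call, values can overlap the other calls; inactive means the rest.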

Experimental findings from PubChem BioAssay AID463193 (University of Pittsburgh Molecular Library Screening Center, 2010) are described below.

This assay is described as follows: GFP-LC3 puncta formation changes – imaging, high-content, MEF GFP-LC3, primary screen (AID 463193).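 On % cells with GFP-LC3 spots: spot-positive cell cutoff set from DMSO-treated cells.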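 On toxicity: cell loss after 18 h compound exposure.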 Conditions: autophagy, at 10 µM; % cells with GFP-LC3 spots: stronger effect = higher value; toxicity: measured here: cell loss, nuclei count.
For `Cc1ccc(NC(=O)C(=O)NCc2ccc(/C=N/NC(=O)c3c(C)nc4cc(C)ccn34)o2)cc1`, the % cells with GFP-LC3 spots was 7.6% (inactive) and the toxicity is -9.46%.
In the case of `CCOc1ncccc1C(=O)N(C)CC(=O)Nc1ccc(F)cc1`, the % cells with GFP-LC3 spots is 5.93% (inactive) and the toxicity was -12.3%.
In the same order, the values of `O=Cc1cn(Cc2ccccc2)nc1-c1cccnc1` are 0.945% (inactive) and 1.14%.
The like results for `CN(C)S(=O)(=O)N1CCN(c2ccc([N+](=O)[O-])cc2)CC1` were, in that order, 20% (active) and 4.08%.
In the same order, the values of `CCc1cc(Br)ccc1NC(=O)C1CCCO1` (centres undefined) are 2.25% (inactive) and -4.23%.
For `CCN1CCN(CC(=O)Nc2sc3c(c2C#N)CCC3)CC1`, the % cells with GFP-LC3 spots is 2.15% (inactive) and the toxicity stood at 4.77%.
As to `O=C(Nc1cccc(F)c1)N1C2CCC1CC(O)(c1cccnc1)C2` (centres undefined), the % cells with GFP-LC3 spots is 1.55% (inactive) and the toxicity is 2.7%.
In the same order, the values of `O=C(c1cccc(C(=O)N2CCc3ccccc32)n1)N1CCc2ccccc21` are 7.33% (inactive) and 25.5%.
In the same order, the values of `OC(CNCC1CCCO1)Cn1c2ccc(Br)cc2c2cc(Br)ccc21` (centres undefined) are 7.36% (active) and 47%.
On to `Cc1ccc(OCc2n[nH]c(=S)n2-c2ccccc2)cc1`, for which the % cells with GFP-LC3 spots was 4.42% (inactive) and the toxicity came out at -18.6%.
In the same order, the values of `NC(=S)N/N=C/c1ccc([N+](=O)[O-])cc1` are 8.24% (inactive) and 23.5%.
In the case of `CCOC(=O)C1CCCN(C(=O)C2CCN(c3nnc(-n4cccc4)s3)CC2)C1` (centres undefined), the % cells with GFP-LC3 spots was 15.3% (active) and the toxicity was 6.19%.
`CS(=O)(=O)N(CC(=O)N/N=C/c1ccccn1)c1ccc(Oc2ccccc2)cc1`: the % cells with GFP-LC3 spots is 19.6% (inactive) and the toxicity came out at 9.84%.
Regarding `COC(=O)c1ccc(NC(=O)c2cc(Cl)ccc2OC)cc1`, the % cells with GFP-LC3 spots is 0.193% (inactive) and the toxicity is -8.44%.
The like results for `Cc1cc(C)cc(NC(=S)NCCCN2CCOCC2)c1` were, in that order, 12.3% (inactive) and -2.96%.
In the same order, the values of `CCCOc1ccc(NC(=O)C2OC3OC(C)(C)OC3C3OC(C)(C)OC23)cc1` (centres undefined) are 19.1% (active) and -25.3%.
Regarding `CC(=O)/C(=N\Nc1ccc(Cl)cc1Cl)Sc1cccc2cccnc12`, the % cells with GFP-LC3 spots is 80.1% (active) and the toxicity came out at -7.61%.
As for `CCOc1ccccc1N1CCN(C(=O)COc2ccc3c(C)cc(=O)oc3c2)CC1`, the % cells with GFP-LC3 spots is 3.98% (inactive) and the toxicity is 7.33%.
The like results for `C/C(Cc1ccccc1)=N\NC(=O)CNC(=O)c1cccc(Br)c1` were, in that order, 6.35% (inactive) and 7.09%.
`O=[N+]([O-])/C(N=Nc1ccccc1)=N\Nc1ccccc1`: the % cells with GFP-LC3 spots is 16.1% (inactive) and the toxicity was 8.32%.
On to `COC(=O)c1c(C)[nH]c(C)c1-c1ccc([N+](=O)[O-])cc1`, for which the % cells with GFP-LC3 spots was 18.2% (inactive) and the toxicity was 38.9%.
In the case of `Cc1nc(Nc2ccc3c(c2)OCCO3)c2nnn(Cc3ccccc3Cl)c2n1`, the % cells with GFP-LC3 spots was 8.6% (inactive) and the toxicity was 4.03%.
`CC(Oc1cccc(NC(=O)c2cccs2)c1)C(=O)c1ccccc1` (centres undefined): the % cells with GFP-LC3 spots is 9.23% (inactive) and the toxicity was 21.1%.
In the same order, the values of `CCOCCCNC(=O)C(NC(=O)c1ccccc1O)c1ccccc1` (centres undefined) are 5.35% (inactive) and -34%.
For `Cn1c(SCC(=O)N2CCCc3ccccc32)nc2ccccc2c1=O`, the % cells with GFP-LC3 spots was 11.1% (active) and the toxicity worked out at 28.2%.
The like results for `N#C/C(=C(/O)Cc1cccc2ccccc12)c1nc2ccccc2s1` were, in that order, 0.484% (inactive) and -0.84%.
In the same order, the values of `O=C(CSc1nc2ccccc2c(=O)n1CCCO)N1CCc2ccccc21` are 7.69% (inactive) and -0.286%.
With `CN(c1ccccc1)S(=O)(=O)c1ccc(Cl)c(C(=O)OCC(=O)N2CCOCC2)c1`, the % cells with GFP-LC3 spots was 0.158% (inactive) and the toxicity was 2.3%.
With `O=C(CCl)N(Cc1cccc([N+](=O)[O-])c1)c1cccc(Cl)c1`, the % cells with GFP-LC3 spots was 60.8% (active) and the toxicity is 58.5%.
The like results for `O=C(NCC(=O)N(CC1CCCO1)C(C(=O)NC1CCCCC1)c1ccccc1)c1ccco1` (centres undefined) were, in that order, 0.515% (inactive) and -9.95%.
`COc1ccc(N=Cc2c(O)[nH]c3ccccc23)cc1OC`: the % cells with GFP-LC3 spots was 20.4% (inactive) and the toxicity was found to be 0.85%.
In the same order, the values of `C=CCC(C(=O)c1ccccc1)[N+](C)(C)CC=C` (centres undefined) are 2.53% (inactive) and -14.3%.
Turning to `CC(=O)c1sc(NC(=O)CCCOc2ccccc2C)nc1C`, the % cells with GFP-LC3 spots was 7.71% (inactive) and the toxicity was found to be 7.95%.
Regarding `O=C(CSc1nnc(-c2ccncc2)n1-c1ccc(Cl)cc1)Nc1ccc(C(=O)O)cc1`, the % cells with GFP-LC3 spots is 1.88% (inactive) and the toxicity was -0.961%.
As for `CCCCNC(=O)CCn1c(=O)c2ccccc2n(Cc2cc(C)ccc2C)c1=O`, the % cells with GFP-LC3 spots is 8.22% (inactive) and the toxicity was -3.52%.
In the same order, the values of `Cc1ccc(N=Cc2c(O)n(-c3nccs3)c(=O)c3ccccc23)c(C)c1` are 60% (active) and -7.63%.
On to `COc1ccc(NC(=S)NCC2CCN(c3ccc(OC)cc3)C2)cc1` (centres undefined), for which the % cells with GFP-LC3 spots is 6.08% (inactive) and the toxicity turned out to be 8.9%.
In the same order, the values of `CCn1c(-c2cc(OC)ccc2OC)csc1=Nc1c(C)n(C)n(-c2ccccc2)c1=O` are 12.4% (active) and -0.744%.
For `Cc1nc([N+](=O)[O-])c(NCCCO)n1Cc1ccccc1`, the % cells with GFP-LC3 spots is 43.4% (inactive) and the toxicity is 4.77%.
The like results for `CCN(CC)S(=O)(=O)c1cc([N+](=O)[O-])ccc1N=Nc1c(O)n(C)c2ccccc12` were, in that order, 39.2% (active) and 2.86%.
In the same order, the values of `CCn1c(=N)c(C(=O)NCCCOC)cc2c(=O)n3cccc(C)c3nc21` are 6.38% (inactive) and 16.3%.
The like results for `CCc1nnc(NC(=O)/C=C/c2ccc(C)o2)s1` were, in that order, 3.65% (inactive) and 1.45%.
